The values below come from PubChem BioAssay (Tox21).

Results filed as inconclusive are left out. Active and inactive are the calls of the source. Unless noted, calls come from the whole dose curve; as a rule, active = well fitted curve in the direction sought with a large enough effect in the repeat runs; inconclusive = weak or mixed curves; inactive = no such curve, though single readings can be large; an effect the other way counts as inactive or inconclusive.

The nature of test [1]: A CellTox Green Cytotoxicity Assay to monitor cytotoxicity in HepG2 cells - 24 hour (AID 1224878). Note: nearly all actives have a fitted effect of over 45% in size. In short, it runs like this:
(§1)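 HepG2 cells were seeded together with the CellTox Green dye at 600 cells/well, left 5 h at 37 C/5% CO2, then given compounds in DMSO. Fluorescence from dye bound to dead-cell DNA was read repeatedly over 40 h of treatment at 37 C.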

Test [2] is described as follows: A CellTox Green Cytotoxicity Assay to monitor cytotoxicity in HepG2 cells - 40 hour (AID 1224879). Note: nearly all actives have a fitted effect of over 40% in size. In short, it runs like this: as §1
Test [3] can be described thus: qHTS RealTime-Glo MT Cell Viability Assay in HEK293 cells - 0 hour (AID 1224880). Note: top concentration of the series differs between compounds; nearly all actives have a fitted effect of over 45% in size. In short, it runs like this: (§2)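 HEK293 cells mixed with RealTime-Glo reagents (NanoLuc plus cell-permeant prosubstrate) at 600 cells/well, preincubated 5 h at 37 C/5% CO2, then given 23 nL compound in DMSO. Nonlytic luminescence from viable cells was read at 0, 8, 16, 24, 32 and 40 h.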

Test [4] can be described thus: A CellTox Green Cytotoxicity Assay to monitor cytotoxicity in HEK293 cells - 32 hour (AID 1224881). Note: nearly all actives have a fitted effect of over 40% in size. Put shortly:
(§3)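 HEK293 cells premixed with CellTox Green dye were seeded at 600 cells/well and left 5 h at 37 C/5% CO2 before pin transfer of 23 nL compound in DMSO. Fluorescence from dye bound to dead-cell DNA was read during 40 h treatment.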

The nature of test [5]: A CellTox Green Cytotoxicity Assay to monitor cytotoxicity in HepG2 cells - 0 hour (AID 1224882). Note: nearly all actives have a fitted effect of over 35% in size. In short, it runs like this:
as §1

Test [6] is described as follows: A CellTox Green Cytotoxicity Assay to monitor cytotoxicity in HepG2 cells - 32 hour (AID 1224883). Note: nearly all actives have a fitted effect of over 50% in size. In short, it runs like this:
as §1

Test [7] in a line: A CellTox Green Cytotoxicity Assay to monitor cytotoxicity in HEK293 cells - 8 hour (AID 1224884). Note: nearly all actives have a fitted effect of over 35% in size. In short, it runs like this: as §3
A short description of test [8]: qHTS RealTime-Glo MT Cell Viability Assay in HepG2 cells - 16 hour (AID 1224885). Note: nearly all actives have a fitted effect of over 50% in size. In short, it runs like this:
(§4)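 Tox21 10K library screened in qHTS format on HepG2 cells carrying RealTime-Glo reagents. Compounds were added after a 5 h preincubation, and the luminescent signal from continuous culture was measured repeatedly during 40 h treatment.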

Test [9] can be described thus: qHTS RealTime-Glo MT Cell Viability Assay in HEK293 cells - 24 hour (AID 1224886). Note: top concentration of the series differs between compounds; nearly all actives have a fitted effect of over 50% in size. In short, it runs like this:
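Luminescence generated by NanoLuc from substrate produced by living HEK293 cells served as the viability signal. Each value reflects the reading at its stated time point during continuous 40 h compound exposure at 37 C.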

A short description of test [10]: qHTS RealTime-Glo MT Cell Viability Assay in HEK293 cells - 8 hour (AID 1224887). Note: top concentration of the series differs between compounds; nearly all actives have a fitted effect of over 50% in size. Put shortly: as §2
Test [11] in a line: A CellTox Green Cytotoxicity Assay to monitor cytotoxicity in HEK293 cells - 16 hour (AID 1224888). Note: nearly all actives have a fitted effect of over 35% in size. In short, it runs like this: as §3
Test [12] is described as follows: qHTS RealTime-Glo MT Cell Viability Assay in HepG2 cells - 0 hour (AID 1224889). Note: nearly all actives have a fitted effect of over 50% in size. In short, it runs like this: as §4
Test [13] is described as follows: A CellTox Green Cytotoxicity Assay to monitor cytotoxicity in HepG2 cells - 8 hour (AID 1224890). Note: nearly all actives have a fitted effect of over 45% in size. In short, it runs like this:
as §1

The nature of test [14]: qHTS assay to identify small molecule antagonists of the estrogen receptor alpha (ER-alpha) signaling pathway using the BG1 cell line in the presence of 0.1 nM 17-beta-estradiol - cell viability counter screen (AID 1259241). Note: nearly all actives have a fitted effect of over 40% in size. In short, it runs like this: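 Viability in VM7Luc4E2 cells after 22 hr compound exposure under 0.1 nM 17beta-estradiol stimulation, by CellTiter-Fluor.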

A short description of test [15]: qHTS assay to identify small molecule antagonists of the androgen receptor (AR) signaling pathway using the MDA cell line in the presence of 0.5 nM R1881 - cell viability counter screen (AID 1259242). Note: nearly all actives have a fitted effect of over 45% in size. In short, it runs like this: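 MDA-kb2 cells (human breast carcinoma, stably carrying MMTV-luciferase reporter) were exposed to compounds with 0.5 nM R1881 (final) for 16 hr at 37C, 0% CO2; viability then read as live-cell protease fluorescence (CellTiter-Fluor, 30 min) in the same wells.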

A short description of test [16]: qHTS assay to identify small molecule HDAC inhibitors (AID 1259364). Put shortly: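 Wild-type HCT-116 cells were plated overnight, exposed to compounds for 2 h at 37 °C, then given HDAC-Glo class I/II luminogenic reagent for 30 min at room temperature before luminescence was read.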
Test [17] is described as follows: qHTS assay to identify small molecule HDAC inhibitors - cell viability counter screen (AID 1259365). Put shortly:
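Cytotoxicity was gauged in wild-type HCT-116 cells after a brief 2hr treatment with DMSO-dissolved compounds at 37C and 5% CO2, using CellTiter-Glo luminescence developed for 30min at room temperature.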

In test [18] the target is Estrogen receptor (Homo sapiens) (UniProt P03372). Kind of test: qHTS assay to identify small molecule antagonists of the estrogen receptor alpha (ER-alpha) signaling pathway using the BG1 cell line in the presence of 0.1 nM 17-beta-estradiol (AID 1259244). Note: nearly all actives have a fitted effect of over 50% in size. Put shortly:
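VM7Luc4E2 cells (endogenous full-length ER-alpha, stable 4xERE-luciferase) were grown 5 days in phenol red-free medium with charcoal-stripped FBS, then exposed 22 h at 37C to compounds plus 0.1 nM (final) 17beta-estradiol; ONE-Glo luminescence read-out.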

Test [19] has as its target Androgen receptor (Homo sapiens) (UniProt P10275). Kind of test: qHTS assay to identify small molecule antagonists of the androgen receptor (AR) signaling pathway using the MDA cell line in the presence of 0.5 nM R1881 (AID 1259243). Note: nearly all actives have a fitted effect of over 50% in size. Note: potency is the fitted concentration of half-maximal effect. In short, it runs like this: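 MDA-kb2 human breast carcinoma cells carrying an MMTV-luciferase reporter (AR- and GR-responsive) were plated, rested 5 hr at 37C, dosed with compounds, then stimulated with 0.5 nM R1881 (final) for 16 hr; luminescence was read after ONE-Glo.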

Test [20] in a line: qHTS assay to identify small molecule phospholipidosis (PLD) inducers (AID 1259344; active = well fitted curve in the direction sought with a large enough effect; an effect the other way counts as inactive or inconclusive). In short, it runs like this: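 Phospholipidosis is scored by imaging LipidTOX-stained pits in HepG2 cells exposed to compound for 24 h at 37 C; pit counts and integrated intensities per well and per cell serve as outputs.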

Sequence of Estrogen receptor (Homo sapiens) (P03372 whole entry, looked up): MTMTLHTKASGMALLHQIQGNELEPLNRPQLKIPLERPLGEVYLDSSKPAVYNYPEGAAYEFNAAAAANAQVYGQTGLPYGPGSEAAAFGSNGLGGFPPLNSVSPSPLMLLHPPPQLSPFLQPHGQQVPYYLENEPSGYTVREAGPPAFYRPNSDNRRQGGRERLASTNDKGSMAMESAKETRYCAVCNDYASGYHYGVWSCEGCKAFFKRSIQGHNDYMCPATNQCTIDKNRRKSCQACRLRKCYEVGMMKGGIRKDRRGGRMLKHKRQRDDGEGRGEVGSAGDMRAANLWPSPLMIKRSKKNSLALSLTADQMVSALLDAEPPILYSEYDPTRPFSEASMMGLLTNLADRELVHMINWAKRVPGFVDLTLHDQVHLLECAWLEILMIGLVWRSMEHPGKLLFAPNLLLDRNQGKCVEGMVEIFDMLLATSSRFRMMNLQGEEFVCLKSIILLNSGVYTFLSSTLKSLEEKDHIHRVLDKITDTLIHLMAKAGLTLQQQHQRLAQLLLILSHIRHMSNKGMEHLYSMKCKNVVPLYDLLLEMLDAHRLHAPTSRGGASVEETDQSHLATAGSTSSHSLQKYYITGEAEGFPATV
Sequence of Androgen receptor (Homo sapiens) (P10275 whole entry, looked up): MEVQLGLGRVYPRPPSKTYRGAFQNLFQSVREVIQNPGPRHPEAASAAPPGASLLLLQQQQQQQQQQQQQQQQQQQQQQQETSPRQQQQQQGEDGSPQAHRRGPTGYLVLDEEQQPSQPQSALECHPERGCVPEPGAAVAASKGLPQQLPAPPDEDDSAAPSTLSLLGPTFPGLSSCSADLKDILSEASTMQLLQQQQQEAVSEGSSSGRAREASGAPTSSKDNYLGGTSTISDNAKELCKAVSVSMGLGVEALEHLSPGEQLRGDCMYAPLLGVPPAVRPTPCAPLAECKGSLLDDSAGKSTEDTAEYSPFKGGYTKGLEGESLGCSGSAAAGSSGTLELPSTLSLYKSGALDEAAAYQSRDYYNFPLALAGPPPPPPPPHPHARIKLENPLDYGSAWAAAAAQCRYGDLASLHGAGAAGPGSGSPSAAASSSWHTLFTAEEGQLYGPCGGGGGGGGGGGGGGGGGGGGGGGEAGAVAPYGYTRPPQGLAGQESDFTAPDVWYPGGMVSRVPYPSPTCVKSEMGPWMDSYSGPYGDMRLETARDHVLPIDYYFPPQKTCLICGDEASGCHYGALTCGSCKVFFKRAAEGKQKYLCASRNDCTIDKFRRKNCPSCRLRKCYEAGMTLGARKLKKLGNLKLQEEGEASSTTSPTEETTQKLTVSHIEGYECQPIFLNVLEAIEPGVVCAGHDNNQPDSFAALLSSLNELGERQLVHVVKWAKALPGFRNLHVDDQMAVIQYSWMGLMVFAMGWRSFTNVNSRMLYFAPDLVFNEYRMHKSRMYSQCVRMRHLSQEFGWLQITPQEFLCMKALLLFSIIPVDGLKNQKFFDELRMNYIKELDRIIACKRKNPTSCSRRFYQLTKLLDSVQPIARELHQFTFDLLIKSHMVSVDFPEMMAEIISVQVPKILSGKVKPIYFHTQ

`CCCCCCCCS(=O)(=O)O`: the Potency entry in test [1], in test [2], in test [3], in [4], in test [5] and in [6] was “inactive” in each case. Besides, the Potency result in test [7], in test [11], in test [12], in [13] and in test [16] was “inactive” each time. In addition, the call in [8], in test [9], in test [10], in test [14], in test [15] and in test [17] was inactive.

`COC(=O)c1ccccc1Cl`: the Potency entry in test [1], in [2], in [3], in [4], in test [5] and in [6] was “inactive” throughout. In addition, the Potency entry in test [7], in [11], in test [12], in test [13] and in test [16] was “inactive” throughout. Besides, the result in test [8], in test [9], in test [10], in test [14], in test [15] and in [17] was inactive.

With `CCCC(=O)CC`, the Potency entry in test [1], in [2], in [3], in test [4], in [5] and in test [6] was “inactive” in each case. The Potency entry in [7], in test [11], in [12] and in [13] was “inactive” throughout. Further, the call in test [8], in [9], in test [10], in test [14], in test [18] and in test [17] was inactive.

For the compound `N[C@H]1C(O)O[C@H](CO)[C@@H](O)[C@@H]1O` (some centres not stated), the Potency result in [1], in test [2], in [3], in test [4], in [5] and in [6] was “inactive” each time. Moreover, the Potency result in test [7], in test [11], in test [12], in test [13], in test [19] and in [20] was “inactive” in each case. In test [16], the Potency result is “inactive”. Moreover, the compound was called inactive in test [8], in [10], in [14], in [15], in test [18] and in test [17].

On to `O=S(=O)(O)c1ccc(Cl)cc1`, for which the Potency result in test [1], in test [2], in [3], in test [4], in test [5] and in test [6] was “inactive” throughout. The Potency result in [7], in [11], in [12] and in [13] was “inactive” in each case. The compound was called inactive in [8], in [10], in [14], in test [15], in [18] and in test [17].

For `Clc1ccc2c(c1)Nc1ccccc1S2`, the Potency entry in test [1], in [2], in test [3], in test [4], in [5] and in [6] was “inactive” in each case. In addition, the Potency result in [7], in test [11], in test [12], in test [13] and in [16] was “inactive” each time. Also, the call in test [8], in [9], in [14], in [15], in test [18] and in test [17] was inactive. The Potency in [19] is 10.6 µM (active).

For `O=C(c1ccccc1)c1cccc(O)c1`, the Potency result in test [1], in test [2], in [3], in [4], in test [5] and in test [6] was “inactive” in each case. In addition, the Potency result in test [7], in test [11], in test [12] and in test [13] was “inactive” in each case. For the same compound, the compound was classed as inactive in test [8], in test [10], in [14], in test [15] and in [17]. Also, the Potency in test [19] is 27.7 µM (active).

`CCO/C=C1\N=C(c2ccccc2)OC1=O`: the Potency entry in [1], in test [2], in test [3], in [4], in test [5] and in test [6] was “inactive” throughout. For the same compound, the Potency entry in [7], in test [11], in test [12], in test [13] and in test [16] was “inactive” each time. Also, the result in [8], in test [9], in test [10], in [14] and in test [17] was inactive.

Regarding `CCC(C)(C)C`, the Potency entry in test [1], in test [2], in test [3], in test [4], in test [5] and in test [6] was “inactive” each time. Moreover, the Potency entry in [7], in test [11], in test [12], in [13] and in [16] was “inactive” each time. Moreover, the compound was called inactive in test [8], in test [9], in test [10], in test [15], in [18] and in [17].
